From PubChem
Rows were chosen to be rich in hits. Some 9% of all compounds tested hit in one or more screens of this group.
G9a inh: blocks human histone lysine methyltransferase G9a | AID 504332 | G9a H3K9 monomethylation, AlphaScreen, 2 h | Q96KQ7 | Potency, µM (titrated, usually from 102 µM), without a hit: at the top dose activity, negative = inhibition, hits mostly inhibitors | 350,000 compounds, 8.8% hits; further: on the % scale 0 is the no-effect control and ±100 the full control effect; nearly all actives have a fitted effect of over 75% in size
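Step 1: enzyme (final 20 nM) with compound, 15 min RT. Step 2: substrate peptide 500 nM and SAM 20 uM, 2 h RT. Step 3: anti-H3K9me1 antibody and AlphaScreen beads, 10 min, then plate read.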
HP1b chromo inh: blocks HP1-beta chromodomain binding to methylated histone tails; AlphaScreen HP1-beta / biotin-H3K9me3 peptide binding; Potency, µM (highest dose often 114 µM), without a hit: at the top dose activity change, negative = inhibition, hits mostly inhibitors; AID 540317; 390,000 compounds, 0.56% hits; P83916; further: nearly all actives have a fitted effect of over 70% in size
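HP1-beta protein (50 nM final) preincubated 30 min at room temperature with biotinylated H3(1-18)K9me3 peptide (50 nM) in PBS pH 7.4, 0.01% Tween-20, then compound added for 30 min. AlphaScreen streptavidin donor/nickel chelate acceptor beads (10 ug/mL final), 30 min dark, luminescence read.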
BAZ2B block: blocks human BAZ2B | Potency, µM (highest dose often 114 µM), for inactives: at the top dose activity change, negative = inhibition, usual class: inhibitors | AID 504333 | 360,000 compounds, 4.4% hits | AlphaScreen BAZ2B-H3K14Ac peptide displacement; further: on the % scale 0 is the no-effect control and ±100 the full control effect; nearly all actives have a fitted effect of over 60% in size
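Complex of BAZ2B and biotin-H3K14Ac (50 nM apiece) forms over 30 min at RT, then faces library compounds up to 110 uM for another 30 min; AlphaScreen beads added, 20 min dark incubation, luminescence read.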
12-LOX inh: blocks human arachidonate 12S-lipoxygenase | Potency, µM (highest dose often 108 µM), without a hit: at the top dose activity change, negative = inhibition, most hits filed as inhibitors | 580,000 compounds, 1.1% hits | P18054 | purified 12hLO, xylenol orange hydroperoxide absorbance; further: on the % scale 0 is the no-effect control and ±100 the full control effect
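Hydroperoxide product was detected by ferrous iron/xylenol orange as the 573 to 405 nm absorbance ratio. Arachidonic acid at 40 uM (final) was turned over for 30 min at room temperature by 150 nM human 12hLO, pH 7.0 Hepes buffer, after 15 min compound preincubation.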
JMJD2A Tudor: blocks the human JMJD2A Tudor domain; AlphaScreen JMJD2A-Tudor / H3K4me3 peptide binding; Potency, µM (highest dose often 114 µM), inactives show at the top dose activity change, negative = inhibition, actives largely listed as inhibitors; 390,000 compounds, 4.4% hits; O75164; further: on the % scale 0 is the no-effect control and ±100 the full control effect; nearly all actives have a fitted effect of over 50% in size
PLK1 PBD inh: inhibitors of human PLK1 polo-box domain binding. 360,000 compounds, 2.8% hits. Plk1 PBD binding of FITC phosphopeptide, fluorescence polarization. Potency, µM, for inactives: max response, negative = inhibition, hits mostly inhibitors. P53350; further: series mostly up to about 57 µM; on the % scale 0 is the no-effect control and ±100 the full control effect; nearly all actives have a fitted effect of over 65% in size
* = called active by the depositor; [ ] = dose if it differs, or a comment. The call rests on the fitted dose curve; in most records, active means well fitted curve in the direction sought with a large enough effect; inconclusive means small, poorly fitted or top-dose-only effect, or another doubt; inactive means no such curve, though single readings can be large; an effect the other way counts as inactive or inconclusive. Potency means the concentration at half of the fitted maximal effect.

How did CSc1ccc(CNC(=O)CCn2ccc3cc(S(=O)(=O)N4CCCC4)ccc32)cc1 do in these assays?
G9a inh: 1.2%; HP1b chromo inh: -2.3%; BAZ2B block: inconclusive; 12-LOX inh: inconclusive; JMJD2A Tudor: inconclusive; PLK1 PBD inh: 26.7µM*

Results for CCOc1ccc2nc(SCC(=O)Nc3cccc(S(=O)(=O)NC4=NCCCCC4)c3)[nH]c2c1 ?
G9a inh: 44.7µM*; HP1b chromo inh: 9.8%; BAZ2B block: -16.2%; 12-LOX inh: -0.7%; JMJD2A Tudor: -29.5%; PLK1 PBD inh: -25.2%

What do the screens show for `Fc1ccc(N/N=C/c2cccnc2)c(F)c1`?
G9a inh: 31.6µM*; HP1b chromo inh: 18.3%; BAZ2B block: -26.2%; 12-LOX inh: -8.7%; JMJD2A Tudor: -24.0%; PLK1 PBD inh: -6.6%

Results for Cn1cccc1Cc1nnc(SCC(=O)NCC2CCCO2)n1-c1ccc(F)cc1 (configuration not stated) ?
G9a inh: 35.5µM*; HP1b chromo inh: 20.6%; BAZ2B block: -5.9%; 12-LOX inh: 363.0%; JMJD2A Tudor: 0.0%; PLK1 PBD inh: 3.7%

How did Cc1ccc(-n2cccc2C(=O)NS(=O)(=O)c2ccc(C)cc2)cc1 do in these assays?
G9a inh: -36.8%; HP1b chromo inh: 49.6%; BAZ2B block: -34.2%; 12-LOX inh: inconclusive; JMJD2A Tudor: -18.5%; PLK1 PBD inh: -9.5%

What do the screens show for `COc1cc(NC(=O)CN2CCCc3nc(C4CC4)ncc3C2=O)cc(OC)c1`?
12-LOX inh: 7.5%

Results for CCOc1ccc(N/C=C/C(=O)c2ccc(OC)cc2)cc1 ?
HP1b chromo inh: 18.0%; BAZ2B block: 6.5%; 12-LOX inh: 3.7%; JMJD2A Tudor: -16.7%; PLK1 PBD inh: -6.4%

Results for CCCN1C(=O)SC(CC(=O)Nc2ccccc2C)C1=O (configuration not stated) ?
G9a inh: -6.3%[59 µM]; HP1b chromo inh: 30.5%; BAZ2B block: 0.1%; 12-LOX inh: 1.0%; JMJD2A Tudor: 0.8%; PLK1 PBD inh: -21.7%

What do the screens show for `CC1CN(CCOc2ccc(Cl)cc2Cl)CC(C)O1` (configuration not stated)?
G9a inh: inconclusive; HP1b chromo inh: inconclusive; BAZ2B block: -37.1%; 12-LOX inh: -17.5%; JMJD2A Tudor: 8.91µM*; PLK1 PBD inh: 0.2%

Results for Cc1nc(S/C(=C/c2ccc(-c3cc(Cl)ccc3C)o2)C(=O)O)n[nH]1 ?
HP1b chromo inh: 12.8%; BAZ2B block: -33.2%; 12-LOX inh: 6.0%; JMJD2A Tudor: 44.7µM*; PLK1 PBD inh: inconclusive

What do the screens show for `CCCN1CCCc2ccccc21`?
G9a inh: 22.4µM*; HP1b chromo inh: 11.9%; BAZ2B block: inconclusive; 12-LOX inh: -12.9%; JMJD2A Tudor: -35.2%; PLK1 PBD inh: -1.8%

What do the screens show for `CC(C)CSc1ccc(S(=O)(=O)NCC(=O)O)cc1[N+](=O)[O-]`?
G9a inh: 50.1µM*; HP1b chromo inh: 27.0%; BAZ2B block: -27.7%; 12-LOX inh: -23.9%; JMJD2A Tudor: -26.4%; PLK1 PBD inh: -19.3%

How did CC(=O)N1CCN(c2ccc(NC(=O)COc3c(C)cc(C)cc3Cl)cc2)CC1 do in these assays?
12-LOX inh: 12.6µM*

What do the screens show for `CCOC(=O)c1cn(Cc2c(C)c(C)c(C)c(C)c2C)nn1`?
G9a inh: -9.8%[59 µM]; HP1b chromo inh: 16.6%; BAZ2B block: 5.8%; 12-LOX inh: -12.3%; JMJD2A Tudor: -13.2%; PLK1 PBD inh: -6.2%

What do the screens show for `Cc1ccc(NC(=O)Cn2ncc(Cl)c(Cl)c2=O)cc1S(=O)(=O)N1CCCCC1`?
G9a inh: inconclusive; HP1b chromo inh: 15.4%; BAZ2B block: 0.3%; 12-LOX inh: 99.9%; JMJD2A Tudor: -26.8%; PLK1 PBD inh: -16.9%
